Among the data in PubChem BioAssay (Tox21) are Potency values, retold here.

The nature of test [1]: qHTS assay for identifying genotoxic compounds that show differential cytotoxicity against isogenic chicken DT40 cell lines with known DNA damage response pathways - wild type cell line (AID 743012). Note: nearly all actives have a fitted effect of over 60% in size. Note: potency is the fitted concentration of half-maximal effect. Summed up:
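Wild type DT40, 300 cells/well, ~0.5 h settle at 37 C/5% CO2; compounds in DMSO added by pintool; 40 h at 37 C/5% CO2; CellTiter-Glo, 30 min RT; luminescence.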

The nature of test [2]: qHTS assay for identifying genotoxic compounds that show differential cytotoxicity against isogenic chicken DT40 cell lines with known DNA damage response pathways - Rev3 mutant cell line (AID 743014). Note: nearly all actives have a fitted effect of over 55% in size. Note: potency is the fitted concentration of half-maximal effect. Background: qHTS replaces the single test concentration by a dilution series.
A short description of test [3]: qHTS assay to identify small molecule antagonists of the androgen receptor (AR) signaling pathway using the MDA cell line - cell viability counter screen (AID 743041; note: nearly all actives have a fitted effect of over 45% in size; note: potency is the fitted concentration of half-maximal effect). Summed up:
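Viability counter screen run alongside the AR antagonist reporter: cells seeded 5 h before compound, R1881 added, 16 h incubation at 37C without CO2, fluorescent CellTiter-Fluor signal quantified.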

Test [4] can be described thus: qHTS assay for identifying genotoxic compounds that show differential cytotoxicity against isogenic chicken DT40 cell lines with known DNA damage response pathways - Rad54/Ku70 mutant cell line (AID 743015). Note: nearly all actives have a fitted effect of over 60% in size. Note: potency is the fitted concentration of half-maximal effect.
Test [5] is described as follows: qHTS assay to identify small molecule antagonists of the androgen receptor (AR) signaling pathway - cell viability counter screen (AID 743033; note: nearly all actives have a fitted effect of over 45% in size; note: potency is the fitted concentration of half-maximal effect).
The target in test [6] is Androgen receptor (Homo sapiens) (UniProt P10275). The test is described as follows: qHTS assay to identify small molecule antagonists of the androgen receptor (AR) signaling pathway (AID 743035; active = well fitted inhibition curve with a large enough effect in the signal ratio in the repeat runs, not every such curve was filed as active; the % refers to the signal ratio; note: potency is the fitted concentration of half-maximal effect). Summed up: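 Fluorescence from a beta-lactamase FRET substrate (LiveBLAzer B/G, 2 h, room temperature) measured inhibition of R1881-stimulated signaling in GeneBLAzer AR-UAS-bla HEK293 cells exposed to compound for 16 h at 37C.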
Chain of Androgen receptor (Homo sapiens) (P10275 whole entry, looked up): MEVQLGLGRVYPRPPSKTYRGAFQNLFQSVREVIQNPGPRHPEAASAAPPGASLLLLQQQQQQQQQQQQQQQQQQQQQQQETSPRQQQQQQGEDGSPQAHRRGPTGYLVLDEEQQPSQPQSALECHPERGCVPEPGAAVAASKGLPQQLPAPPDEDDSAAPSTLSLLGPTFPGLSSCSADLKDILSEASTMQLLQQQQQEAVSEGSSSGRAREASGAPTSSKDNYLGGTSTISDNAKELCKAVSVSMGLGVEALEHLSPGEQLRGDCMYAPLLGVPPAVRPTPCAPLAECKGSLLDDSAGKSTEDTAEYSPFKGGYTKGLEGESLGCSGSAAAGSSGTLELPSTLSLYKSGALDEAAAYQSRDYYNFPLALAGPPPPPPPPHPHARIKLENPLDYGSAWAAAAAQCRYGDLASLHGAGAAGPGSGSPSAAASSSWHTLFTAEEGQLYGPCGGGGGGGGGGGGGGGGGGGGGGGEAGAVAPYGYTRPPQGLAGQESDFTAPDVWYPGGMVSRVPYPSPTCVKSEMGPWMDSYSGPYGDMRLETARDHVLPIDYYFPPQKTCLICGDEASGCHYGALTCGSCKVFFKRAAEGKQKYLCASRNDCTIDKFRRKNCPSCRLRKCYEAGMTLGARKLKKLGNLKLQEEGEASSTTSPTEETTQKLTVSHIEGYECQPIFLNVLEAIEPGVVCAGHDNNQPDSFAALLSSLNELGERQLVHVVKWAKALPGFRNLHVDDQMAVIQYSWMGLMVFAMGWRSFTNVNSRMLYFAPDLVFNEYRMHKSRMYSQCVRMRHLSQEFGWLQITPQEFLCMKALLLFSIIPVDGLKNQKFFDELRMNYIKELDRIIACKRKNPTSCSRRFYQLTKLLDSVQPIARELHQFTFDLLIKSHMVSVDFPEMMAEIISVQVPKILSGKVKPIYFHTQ

Test [7] shares this target. The test is described as follows: qHTS assay to identify small molecule agonists of the androgen receptor (AR) signaling pathway (AID 743036; active = well fitted activation curve with a large enough effect in the signal ratio in the repeat runs, with a control signal flat, not every such curve was filed as active; the % refers to the signal ratio; note: potency is the fitted concentration of half-maximal effect). Summed up: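 HEK293 cells stably carrying a UAS-driven beta-lactamase reporter (GeneBLAzer AR-UAS-bla-GripTite) were plated at 2,000 cells/well, rested 4 h at 37C, then exposed to compounds in DMSO for 16 h. LiveBLAzer B/G FRET substrate was added for 2 h at room temperature; fluorescence read.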

Test [8] has the same target. The test is described as follows: qHTS assay to identify small molecule agonists of the androgen receptor (AR) signaling pathway using the MDA cell line (AID 743040; note: nearly all actives have a fitted effect of over 20% in size). Summed up: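 Luminescence from ONE-Glo, read after 30 min at room temperature, reflects MMTV-driven luciferase in MDA-kb2 cells (AR- and GR-responsive). Treatment lasted 16 h at 37C, 0% CO2.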
The nature of test [9]: qHTS assay to identify small molecule antagonists of the glucocorticoid receptor (GR) signaling pathway - cell viability counter screen (AID 720693). Note: nearly all actives have a fitted effect of over 55% in size.
Test [10] concerns the target Androgen receptor (Homo sapiens) (UniProt P10275). The test is described as follows: qHTS assay to identify small molecule antagonists of the androgen receptor (AR) signaling pathway using the MDA cell line (AID 743042; note: nearly all actives have a fitted effect of over 55% in size; note: potency is the fitted concentration of half-maximal effect). The procedure, abridged: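 MDA-kb2 cells (human breast carcinoma, stably carrying an MMTV-luciferase reporter responsive to AR and GR) were plated at 3,000 cells/well and preincubated 5 hr at 37C, then given compound plus R1881 agonist for 16 h. ONE-Glo luminescence was read.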

Values joined by “and” are separate entries in the source; they are usually repeats but may differ in a detail not shown here. Identical values can stand only once. Inconclusive results are not listed. Active and inactive are the calls of the source. Unless noted, calls come from the whole dose curve; as a rule, active = well fitted curve in the direction sought with a large enough effect in the repeat runs; inconclusive = weak or mixed curves; inactive = no such curve, though single readings can be large; an effect the other way counts as inactive or inconclusive.

On to `S=C1NC=NC2N=CNC12` (centres undefined), for which the Potency in test [1] is 54.5 µM (active); in test [2], 48.6 µM (active). Further, in [3], the Potency entry was “inactive”.

As to `O=C1OC(O)C(C(Cl)Cl)=C1Cl` (centres undefined), the Potency in test [1] is 17.8 µM (active); in [2] it was 1.26 µM (active); in test [4], 19.9 µM (active); in test [5] it was 22.5 µM (active). Moreover, the Potency entry in [3] was “inactive”.

Take `COc1cc(NS(C)(=O)=O)ccc1Nc1c2ccccc2nc2ccccc12`: the Potency in test [1] is 0.0596 µM (active); in test [2] it was 0.0668 µM (active); in test [4], 0.0084 µM (active); in test [6], 0.601 µM (active); in test [7], 10.7 µM (active). The Potency entry in [8] and in [3] was “inactive” each time.

Consider `CCCCCCCC[N+](C)(C)CCCCCCCC`, for which the Potency was 668 nM (active) and 531 nM (active) in [1]; 1.19 µM (active) and 1.06 µM (active) in test [2]; 1.33 µM (active) and 944 nM (active) in test [4]; 16.9 µM (active) and 12 µM (active) in test [5]; 21.1 µM (active) in test [3].

As for `O=S(=O)(O)CC(S)CS` (centres undefined), the Potency entry in test [9], in test [5], in [6], in [8], in test [3] and in [10] was “inactive” throughout. In test [4], the Potency is 3.76 µM (active).

As to `CO[C@H]1C[C@@H]2CC[C@@H](C)[C@@](O)(O2)C(=O)C(=O)N2CCCC[C@H]2C(=O)O[C@H]([C@H](C)C[C@@H]2CC[C@@H](O)[C@H](OC)C2)CC(=O)[C@H](C)C=C(C)[C@@H](O)[C@@H](OC)C(=O)[C@H](C)C[C@H](C)/C=C/C=CC=C1C`, the Potency in test [1] is 2.4 nM (active) and 3 nM (active); in test [2], 2.7 nM (active) and 2.4 nM (active); in [4], 3.3 nM (active) and 5.3 nM (active); in [6] it was 10.7 µM (active) and 26.8 µM (active); in test [3], 29.8 µM (active); in test [10], 21.1 µM (active) and 23.7 µM (active). For the same compound, the Potency entry in test [5] and in test [8] was “inactive” in each case.

For `CN[C@H]1CC[C@@H](c2ccc(Cl)c(Cl)c2)c2ccc(S(N)(=O)=O)cc21`, the Potency was 13.7 µM (active) in [1]; 13.7 µM (active) in test [2]; 13.7 µM (active) in test [4]; 54.9 µM (active) in test [5]; 43.6 µM (active) in test [6]; 68.6 µM (active) in [10]. The Potency entry in test [7] and in test [8] was “inactive” each time.

As for `CC(C)(O/N=C(\C(=O)N[C@@H]1C(=O)N2C(C(=O)[O-])=C(C[n+]3ccccc3)CS[C@H]12)c1csc(N)n1)C(=O)O`, the Potency result in [1], in [2], in test [4], in [5] and in test [3] was “inactive” in each case.

As for `COc1cccc(-c2ccc(/C=C\CN3CCCCCC3)cc2Cl)c1`, the Potency in test [1] was 3.05 µM (active); in test [2] it was 0.483 µM (active); in test [4], 2.16 µM (active); in test [5], 38.7 µM (active).

Consider `CC(Cc1ccc(O)c(O)c1)C(C)Cc1ccc(O)c(O)c1` (centres undefined), for which the figures for the Potency in [1], in test [2] and in test [4] were 13.7 µM (active), 30.6 µM (active) and 15.4 µM (active), respectively. Further, the Potency entry in test [5] and in test [3] was “inactive” each time.

Take `N[C@H](C(=O)O)[C@@H]1CC(Cl)=NO1`: the Potency in test [1] was 2.66 µM (active); in [2] it was 2.66 µM (active); in test [4], 2.98 µM (active). The Potency entry in [3] is “inactive”.

Turning to `NCc1cccc(C2CCN(C(=O)c3ccc(C#Cc4ccccc4F)o3)CC2)c1`, the Potency was 17.2 µM (active) in [1], 30.6 µM (active) in [2], 17.2 µM (active) in test [4] and 21.9 µM (active) in test [5]. Moreover, the Potency entry in test [8] was “inactive”.

On to `CN1C(C(=O)Nc2ccccn2)C(=O)c2sc(Cl)cc2S1(=O)=O` (centres undefined), for which the Potency entry in test [9], in test [4], in [5] and in [3] was “inactive” throughout.

Consider `NC(=O)C1c2ccccc2CCc2ccccc21`, for which the Potency result in [9], in test [4], in [5], in test [7], in test [8] and in test [3] was “inactive” in each case. Moreover, the Potency entry in test [10] is “inactive”.

On to `O=C(Nc1ccccc1)c1cc(Cl)ccc1O`, for which the Potency in [1] was 13.7 µM (active); in test [2], 9.69 µM (active); in test [4] it was 9.69 µM (active); in test [5], 11 µM (active).

In the case of `C=CCc1cc(S(=O)(=O)c2ccc(O)c(CC=C)c2)ccc1O`, the Potency in test [1] is 30.6 µM (active); in test [2], 68.6 µM (active); in test [4] it was 54.5 µM (active); in test [6], 38.9 µM (active); in test [10], 61.1 µM (active). Moreover, the Potency entry in test [7] and in [8] was “inactive” throughout.

In the case of `OCCCNc1ccccc1`, the Potency entry in test [9], in test [4], in test [5] and in [3] was “inactive” each time.

`SC1CCCCC1`: the Potency result in [1], in test [2], in test [4], in test [5] and in test [3] was “inactive” in each case.

In the case of `CC1CCCCN1CCCOC(=O)c1ccccc1` (centres undefined), the Potency entry in test [9], in [5] and in [3] was “inactive” each time.

As for `C[C@@H]1O[C@@H](OC[C@H]2O[C@@H](Oc3c(-c4ccc(OCCO)c(OCCO)c4)oc4cc(OCCO)cc(O)c4c3=O)[C@H](O)[C@@H](O)[C@@H]2O)[C@H](O)[C@H](O)[C@H]1O`, the Potency entry in test [1], in test [4], in [5], in test [6], in test [7] and in test [8] was “inactive” throughout. For the same compound, the Potency result in test [3] and in test [10] was “inactive” each time.

Consider `CN1CCN(c2ccccc2/C=C2\SCCN(c3ccc(Cl)c(Cl)c3)C2=O)CC1`, for which the Potency was 4.33 µM (active) in test [1], 2.73 µM (active) in test [2] and 5.45 µM (active) in test [4].

On to `CN(C)CCC(O)(c1ccccc1)c1ccccc1Cl` (centres undefined), for which the Potency result in test [9], in test [5] and in [3] was “inactive” each time.
